We go through 40 molecules from ChEMBL document CHEMBL3988442, “University of Dundee, Small-Polar-MMV Screening Library” (2021).

The test has as its target AMP-activated protein kinase, AMPK (Homo sapiens) (UniProt P54646+O43741+P54619+Q9UGJ0+Q9Y478+Q13131+Q9UGI9). The test can be described thus: AMP-dependent Kinase enzyme assay. An in vitro enzyme assay that detects ADP turnover that is directly proportional to AMPK activity. This uses naive AMPK that is activated during the assay with MK-8722. It counts as functional. Also noted: scale not given: direction of the effect not stated beside the values. The settings on record: 30 µM.
Turning to `COCCN(CCOC)c1nc2c(s1)c(C)nn2C`, the Percent Effect came to 0.796%. Turning to `CCC(NC(=O)NC1CCN(S(C)(=O)=O)CC1)c1cccs1` (stereo not given), the Percent Effect was -3.19%.

Consider `Cc1c(CN2Cc3nccn3CC2c2ccccc2)cnn1C` (stereo not given), for which the Percent Effect was found to be 7.11%. Turning to `O=C(O)CCc1cc2n(n1)CCCN(C(=O)c1ccc(Cl)s1)C2`, the Percent Effect stood at 2.58%. Take `Cn1cc(NC(=O)N2CCCC2c2ccccn2)ccc1=O` (stereo not given): the Percent Effect is 40.9%. As to `CCn1ncnc1C(C)Nc1cc(C2CCNCC2)nc(C)n1` (stereo not given), the Percent Effect is -7.46%. As to `CCn1cnnc1CNS(=O)(=O)N1CCCC1c1ccco1` (stereo not given), the Percent Effect is -5.92%. For the molecule `CCCn1nc(C)c(CN2CC3(CCOC3)CCC2=O)c1C` (stereo not given), the Percent Effect worked out at 1.7%. In the case of `CCCOc1ccc2c(c1)OCC(CNC1CCc3ncnn3C1)=C2` (stereo not given), the Percent Effect was determined as 10.2%. Consider `COc1ncnc(N)c1CNCc1ccccc1-n1cccn1`, for which the Percent Effect is -8.85%. On to `COCCCN1CCN(C(=O)C(c2cccc(F)c2)N(C)C)CC1` (stereo not given), for which the Percent Effect is -3.6%. As for `CC(C)c1ccc(/C=C/CC(=O)NC2CCN(C(N)=O)C2)cc1` (stereo not given), the Percent Effect came out at 1.32%.

Turning to `CC1(c2ncc(CN3CCOCC3)cn2)CCCCO1` (stereo not given), the Percent Effect was 9.84%. On to `CCn1ccnc1CNCc1ccc(C)cc1OC(C)(C)C`, for which the Percent Effect was found to be 25.5%.

As to `Cc1cc(Br)ccc1C(=O)Nc1c(C(N)=O)n[nH]c1C`, the Percent Effect turned out to be 1.52%. For `CCn1ncc(CN2CCC(c3ncc(Cl)cc3S(C)(=O)=O)CC2)c1C`, the Percent Effect was determined as 6.21%. Consider `CC(C)Oc1cccc(F)c1C(C(=O)O)N1CCCN(C)CC1` (stereo not given), for which the Percent Effect came to 3.49%. The figure for `CC(C)n1nccc1CN1Cc2nccn2CC1c1ccccc1` (stereo not given) is -2.65%; for `O=C(CN1CCC(c2nnc(C(F)(F)F)o2)CC1)Nc1cccnc1` it is -5.12%; for `CCC1COCCN1C(=O)NCc1nccn1CC(C)C` (stereo not given) it is -3.83%. Turning to `CC1CCCN(c2ncc(-c3ccccc3F)c(-c3nccn3C)n2)C1` (stereo not given), the Percent Effect stood at 9.01%. Under `Cc1c(C(=O)N2CCCN(S(C)(=O)=O)CC2)cnn1C` stands 10.1%; under `Cc1ncc(CNC(CCO)C2CCCCC2)s1` (stereo not given), 4.05%.

In the case of `O=C(C1CNCCN1C(=O)CCOc1ccccc1)N1CCCC1` (stereo not given), the Percent Effect was 8.73%.

With `O=C(NCc1nnc2n1CCC2)c1ccc(C2CCCO2)s1` (stereo not given), the Percent Effect is 1.37%. The figure for `Cc1nccc(CNC(=O)NCCC(=O)N2CCCc3ccccc32)n1` is -8.67%. In the case of `CC(=O)c1ccc(-c2cnn(CC(=O)Nc3cc(C)nn3C)c2)nc1`, the Percent Effect is 0.263%. Turning to `COCC(C)NC(=O)N1CCN(S(C)(=O)=O)CC1` (stereo not given), the Percent Effect came to 11.4%. The figure for `CC(C)Cc1cc(C(=O)N2CCC(N3CCCC3)CC2)cc(O)n1` is 1.87%.

As for `C[C@@H]1CN(Cc2nc(C(N)=O)no2)CC[C@@]1(O)C1CCOCC1`, the Percent Effect was determined as 5.22%. Consider `Cc1nc(C2CCCNC2)cc(N2CCc3nc(N)sc3C2)n1` (stereo not given), for which the Percent Effect stood at 3.73%. As for `COc1ccc(N2CCN(Cc3noc(CC(C)C)n3)C(C)C2=O)cc1` (stereo not given), the Percent Effect is 0.845%. As to `COc1ccc(-n2cccn2)c(CN2CCOCC(CN(C)C)C2)c1` (stereo not given), the Percent Effect turned out to be 1.67%. Take `O=C(Nc1ccccc1OCCc1ccccn1)N1CC[C@@H](O)C1`: the Percent Effect came out at 8.55%. Consider `O=C(C1CCCO1)N1CCC(n2cc(-c3ccsc3)nn2)CC1` (stereo not given), for which the Percent Effect stood at 4.03%. On to `Cn1ccnc1-c1nc(N2CCCCC2)ncc1-c1ccccc1F`, for which the Percent Effect amounted to 9.62%. Under `CN(Cc1ccc(-n2cccn2)cc1)C[C@@H]1CCCN2CCCC[C@H]12` stands 5.54%. Consider `CCN(C)C(=O)c1cccc(S(=O)(=O)NCCc2nc(C)cc(=O)[nH]2)c1`, for which the Percent Effect was -5.87%. As to `NCc1ccnc(Oc2ccc(F)cc2)c1`, the Percent Effect came to 14.1%. With `Cc1ncsc1C(=O)NCCCN1CCCCCC1=O`, the Percent Effect is -10%.
